Reference: PubChem BioAssay (Tox21)
Inconclusive results are not listed. More than one record can exist for a structure, and the calls need not agree. Activity calls are given as the source filed them. Unless noted, the call rests on the fitted dose curve; in most records, active means well fitted curve in the direction sought with a large enough effect in the repeat runs; inconclusive means weak or mixed curves; inactive means no such curve, though single readings can be large; an effect the other way counts as inactive or inconclusive.

Assays:
[1] = qHTS assay to identify aromatase inhibitors - cell viability counter screen (AID 743084);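 further: cells stimulated with testosterone during compound exposure; nearly all actives have a fitted effect of over 55% in size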; further: potency means the concentration at half of the fitted maximal effect
[2] = target: Aryl hydrocarbon receptor (Homo sapiens) (UniProt P35869); assay: qHTS assay to identify small molecule that activate the aryl hydrocarbon receptor (AhR) signaling pathway (AID 743085);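 further: HG2L7.5c1 human HepG2 liver cells with stably integrated DRE-driven firefly reporter; series mostly up to about 70 µM; nearly all actives have a fitted effect of over 15% in size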
In short: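 A multiplexed format paired cell viability (CellTiter-Fluor fluorescence) with AhR-dependent luciferase output (ONE-Glo luminescence) in the same wells of HepG2 DRE-luc cells after 24 h compound exposure at 37C.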

[3] = qHTS assay to identify small molecule that activate the aryl hydrocarbon receptor (AhR) signaling pathway - cell viability counter screen (AID 743086); further: nearly all actives have a fitted effect of over 45% in size; further: potency means the concentration at half of the fitted maximal effect
In short: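 Cytotoxicity counter screen: CellTiter-Fluor signal (30 min, 37 C) in 4000 HepG2 cells/well carrying the DRE-luciferase reporter, following 24 h compound exposure at 37 C.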

[4] = target: Peroxisome proliferator-activated receptor gamma (Homo sapiens) (UniProt P37231); assay: qHTS assay to identify small molecule agonists of the peroxisome proliferator-activated receptor gamma (PPARg) signaling pathway (AID 743094; active means well fitted activation curve with a large enough effect in the signal ratio in the repeat runs, not every such curve was filed as active; the % refers to the signal ratio)
In short: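 Cells from the PPARg UAS-bla HEK293H line are plated and incubated 5 h at 37C. Compounds in DMSO are pinned in and left 17 h at 37C. LiveBLAzer B/G substrate is then added for 1 h at room temperature before fluorescence is measured.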

[5] = target: Peroxisome proliferator-activated receptor gamma (Homo sapiens) (UniProt P37231); assay: qHTS assay to identify small molecule antagonists of the peroxisome proliferator-activated receptor gamma (PPARg) signaling pathway (AID 743191; calls by dose curve; further: series mostly up to about 63 µM; nearly all actives have a fitted effect of over 30% in size)
In short: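 Beta-lactamase reporter under UAS control in HEK293H PPARg-bla cells; compound treatment 17 h at 37C. Read-out: fluorescence intensity after 1 h room-temperature incubation with LiveBLAzer B/G FRET substrate.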

[6] = qHTS assay to identify small molecule antagonists of the peroxisome proliferator-activated receptor gamma (PPARg) signaling pathway - cell viability counter screen (AID 743194); details: Potency: co-treated with 50 nM rosiglitazone; further: nearly all actives have a fitted effect of over 55% in size
In short: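 Viability was measured as CellTiter-Glo luminescence in GeneBLAzer PPARg UAS-bla HEK293H cells. These cells had been exposed 17 h at 37 C to compounds together with rosiglitazone at 50 nM final, with the beta-lactamase readout taken in the same wells.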

[7] = qHTS assay for small molecule agonists of the antioxidant response element (ARE) signaling pathway (AID 743202; active means well fitted activation curve with a large enough effect in the signal ratio in the repeat runs, not every such curve was filed as active; the % refers to the signal ratio)
In short: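 Beta-lactamase reporter activity, read as fluorescence intensity, reflects ARE/Nrf2 pathway induction in HepG2 cells after 16 h compound exposure at 37 C; substrate loading was 2 h at room temperature.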

[8] = qHTS assay for small molecule agonists of the antioxidant response element (ARE) signaling pathway - cell viability counter screen (AID 743203; calls by dose curve; further: nearly all actives have a fitted effect of over 55% in size)
In short: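 Cytotoxicity was tested in parallel with the ARE reporter screen. ARE-bla HepG2 cells were exposed to compounds for 16 hrs, and viability was taken from CellTiter-Glo luminescence.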

[9] = qHTS assay for small molecule activators of the heat shock response signaling pathway - cell viability counter screen (AID 743209); further: nearly all actives have a fitted effect of over 50% in size
In short: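 Cytotoxicity counter screen run in parallel with the HSE beta-lactamase reporter, using the same wells. HeLa HSE-bla cells received compound for 5 h at 37 C; ATP-based CellTiter-Glo luminescence was measured after 30 min at room temperature.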

[10] = target: Peroxisome proliferator-activated receptor delta (Homo sapiens) (UniProt Q03181); assay: qHTS assay to identify small molecule agonists of the peroxisome proliferator-activated receptor delta (PPARd) signaling pathway (AID 743212; calls by dose curve)
In short: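 Steps: seed PPARd-bla HEK293H cells; incubate 5 h, 37 C, 5% CO2; add compounds in DMSO; incubate, 37 C; add LiveBLAzer B/G FRET substrate; hold 2 h at room temperature; measure fluorescence.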

[11] = qHTS assay to identify small molecule antagonists of the peroxisome proliferator-activated receptor delta (PPARd) signaling pathway - cell viability counter screen (AID 743213); further: nearly all actives have a fitted effect of over 50% in size
In short: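 In this counter screen, HEK293H cells carrying a UAS-beta-lactamase reporter are co-treated with test compounds and 300 nM L165041 (final) for 17 h at 37 C; cell viability is quantified by CellTiter-Glo luminescence.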

[12] = target: Peroxisome proliferator-activated receptor delta (Homo sapiens) (UniProt Q03181); assay: qHTS assay to identify small molecule antagonists of the peroxisome proliferator-activated receptor delta (PPARd) signaling pathway (AID 743215; active means well fitted inhibition curve with a large enough effect in the signal ratio in the repeat runs, not every such curve was filed as active; the % refers to the signal ratio;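 further: cells stimulated with agonist L165041 at 300 nM final during compound exposure; series mostly up to about 62 µM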)
In short: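 Cells: HEK293H with a UAS-driven beta-lactamase reporter responsive to PPARd. Compounds were co-added with L165041 (300 nM, final) and incubated 17 h at 37 C before a 2 h room-temperature FRET substrate step and fluorescence reading.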

[13] = qHTS assay to identify small molecule agonists of the farnesoid-X-receptor (FXR) signaling pathway - cell viability counter screen (AID 743218); further: nearly all actives have a fitted effect of over 45% in size
In short: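 Cells were seeded, left 5 h at 37 C and 5% CO2, then dosed with compound in DMSO for 16 h. After the beta-lactamase FRET read, CellTiter-Glo was added and luminescence measured 30 min later.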

[14] = target: Bile acid receptor (Homo sapiens) (UniProt Q96RI1); assay: qHTS assay to identify small molecule agonists of the farnesoid-X-receptor (FXR) signaling pathway (AID 743220; active means well fitted activation curve with a large enough effect in the signal ratio in the repeat runs, not every such curve was filed as active; the % refers to the signal ratio)
In short: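 FXR-UAS-bla HEK 293T cells carrying a UAS-driven beta-lactamase reporter were plated for 5 h at 37C/5% CO2, then exposed to DMSO-dissolved Tox21 10K compounds for 16 h at 37C. A LiveBLAzer B/G FRET substrate was loaded for 2 h at room temperature before fluorescence reading.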

[15] = qHTS assay to identify small molecule antagonists of the farnesoid-X-receptor (FXR) signaling pathway - cell viability counter screen (AID 743221; active means well fitted cell-killing curve with a large enough effect in the repeat runs, not every such curve was filed as active; further: nearly all actives have a fitted effect of over 50% in size)
In short: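 Cytotoxicity is taken from ATP luminescence (CellTiter-Glo, 30 min, room temperature) in FXR-bla HEK 293T cells previously incubated 16 h at 37 C with compound and chenodeoxycholic acid at 50 uM final.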

[16] = target: Vitamin D3 receptor (Homo sapiens) (UniProt P11473); assay: qHTS assay to identify small molecule agonists of the vitamin D receptor (VDR) signaling pathway (AID 743222; calls by dose curve)
In short: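 Cells carrying a VDR-driven beta-lactamase reporter are seeded at 2,000 per well and rested 4 h. Compounds in DMSO are added for 16 h at 37C, and FRET substrate fluorescence is measured after 2 h at room temperature.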

[17] = target: Vitamin D3 receptor (Homo sapiens) (UniProt P11473); assay: qHTS assay to identify small molecule antagonists of the vitamin D receptor (VDR) signaling pathway (AID 743223; active means well fitted inhibition curve with a large enough effect in the signal ratio in the repeat runs, not every such curve was filed as active; the % refers to the signal ratio)
In short: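 Quantitative HTS in VDR-bla reporter cells stimulated with 1alpha,25-dihydroxyvitamin D3, 3 nM final. Compound exposure 16 h, 37C, 5% CO2. Read-out: beta-lactamase FRET substrate fluorescence, 2 h RT.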

[18] = qHTS assay to identify small molecule agonists of the peroxisome proliferator-activated receptor delta (PPARd) signaling pathway - cell viability counter screen (AID 743211); further: nearly all actives have a fitted effect of over 55% in size
In short: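 Tox21 library compounds, delivered in DMSO, were incubated 17 h with PPARd-bla HEK293H cells; cytotoxicity was taken from CellTiter-Glo luminescence read 30 min after reagent addition.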

[19] = qHTS assay for small molecule activators of the heat shock response signaling pathway (AID 743210; active means well fitted activation curve with a large enough effect in the signal ratio in the repeat runs, with a control signal flat, not every such curve was filed as active; the % refers to the signal ratio; further: potency means the concentration at half of the fitted maximal effect;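 on activation: HeLa cells with beta-lactamase reporter driven by heat shock elements; series mostly up to about 63 µM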)
In short: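 Fluorescence from a cleaved B/G FRET substrate (2.5 h, room temp) reports HSE-driven beta-lactamase in HeLa cells treated 5 h at 37 C with DMSO-dissolved compounds.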

[20] = target: Bile acid receptor (Homo sapiens) (UniProt Q96RI1); assay: qHTS assay to identify small molecule antagonists of the farnesoid-X-receptor (FXR) signaling pathway (AID 743217; active means well fitted inhibition curve with a large enough effect in the signal ratio in the repeat runs, not every such curve was filed as active; the % refers to the signal ratio)
In short: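 Cells carrying a UAS-driven beta-lactamase reporter (GeneBLAzer FXR-UAS-bla HEK 293T) were plated and rested 5 h at 37 °C. Compounds in DMSO were added alongside chenodeoxycholic acid agonist at 50 uM final and left 16 h at 37 °C before FRET substrate readout.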

Measured: Potency

Sequence of Vitamin D3 receptor (Homo sapiens) (P11473 whole entry, looked up): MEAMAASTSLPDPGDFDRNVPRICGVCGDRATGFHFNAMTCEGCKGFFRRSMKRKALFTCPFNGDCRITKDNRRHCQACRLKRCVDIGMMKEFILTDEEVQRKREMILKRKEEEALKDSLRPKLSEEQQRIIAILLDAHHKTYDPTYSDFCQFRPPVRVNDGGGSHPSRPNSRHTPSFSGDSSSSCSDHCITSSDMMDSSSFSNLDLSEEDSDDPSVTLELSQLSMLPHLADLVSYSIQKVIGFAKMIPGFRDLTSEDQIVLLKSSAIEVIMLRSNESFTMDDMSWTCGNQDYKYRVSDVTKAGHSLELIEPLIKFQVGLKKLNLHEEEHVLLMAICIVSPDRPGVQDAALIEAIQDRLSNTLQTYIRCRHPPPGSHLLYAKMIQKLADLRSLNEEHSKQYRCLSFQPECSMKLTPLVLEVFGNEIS
Sequence of Peroxisome proliferator-activated receptor gamma (Homo sapiens) (P37231 whole entry, looked up): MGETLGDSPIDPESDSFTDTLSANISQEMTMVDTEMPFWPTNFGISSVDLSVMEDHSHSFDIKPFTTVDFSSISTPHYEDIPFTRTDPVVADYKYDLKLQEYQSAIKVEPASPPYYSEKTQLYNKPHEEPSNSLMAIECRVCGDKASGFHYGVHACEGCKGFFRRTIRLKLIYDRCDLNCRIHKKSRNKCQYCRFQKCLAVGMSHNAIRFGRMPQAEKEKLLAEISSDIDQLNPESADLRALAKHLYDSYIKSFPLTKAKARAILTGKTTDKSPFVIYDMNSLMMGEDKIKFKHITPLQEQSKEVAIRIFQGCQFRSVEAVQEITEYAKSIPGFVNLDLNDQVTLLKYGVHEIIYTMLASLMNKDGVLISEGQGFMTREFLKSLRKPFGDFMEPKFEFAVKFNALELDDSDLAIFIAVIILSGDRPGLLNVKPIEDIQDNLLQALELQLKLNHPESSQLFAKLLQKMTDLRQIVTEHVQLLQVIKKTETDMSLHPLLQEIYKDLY
Sequence of Peroxisome proliferator-activated receptor delta (Homo sapiens) (Q03181 whole entry, looked up): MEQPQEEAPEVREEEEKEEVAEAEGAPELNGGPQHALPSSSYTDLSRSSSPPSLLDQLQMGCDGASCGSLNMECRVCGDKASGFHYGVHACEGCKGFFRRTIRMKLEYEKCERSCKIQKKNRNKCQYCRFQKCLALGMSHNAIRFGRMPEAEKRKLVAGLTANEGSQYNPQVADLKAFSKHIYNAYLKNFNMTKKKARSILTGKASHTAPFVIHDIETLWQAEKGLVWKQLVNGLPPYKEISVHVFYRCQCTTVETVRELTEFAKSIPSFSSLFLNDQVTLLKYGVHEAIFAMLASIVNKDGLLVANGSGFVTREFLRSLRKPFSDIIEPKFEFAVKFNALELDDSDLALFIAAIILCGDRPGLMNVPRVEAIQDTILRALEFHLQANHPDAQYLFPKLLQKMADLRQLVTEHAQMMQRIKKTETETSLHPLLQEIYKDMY
Sequence of Aryl hydrocarbon receptor (Homo sapiens) (P35869 whole entry, looked up): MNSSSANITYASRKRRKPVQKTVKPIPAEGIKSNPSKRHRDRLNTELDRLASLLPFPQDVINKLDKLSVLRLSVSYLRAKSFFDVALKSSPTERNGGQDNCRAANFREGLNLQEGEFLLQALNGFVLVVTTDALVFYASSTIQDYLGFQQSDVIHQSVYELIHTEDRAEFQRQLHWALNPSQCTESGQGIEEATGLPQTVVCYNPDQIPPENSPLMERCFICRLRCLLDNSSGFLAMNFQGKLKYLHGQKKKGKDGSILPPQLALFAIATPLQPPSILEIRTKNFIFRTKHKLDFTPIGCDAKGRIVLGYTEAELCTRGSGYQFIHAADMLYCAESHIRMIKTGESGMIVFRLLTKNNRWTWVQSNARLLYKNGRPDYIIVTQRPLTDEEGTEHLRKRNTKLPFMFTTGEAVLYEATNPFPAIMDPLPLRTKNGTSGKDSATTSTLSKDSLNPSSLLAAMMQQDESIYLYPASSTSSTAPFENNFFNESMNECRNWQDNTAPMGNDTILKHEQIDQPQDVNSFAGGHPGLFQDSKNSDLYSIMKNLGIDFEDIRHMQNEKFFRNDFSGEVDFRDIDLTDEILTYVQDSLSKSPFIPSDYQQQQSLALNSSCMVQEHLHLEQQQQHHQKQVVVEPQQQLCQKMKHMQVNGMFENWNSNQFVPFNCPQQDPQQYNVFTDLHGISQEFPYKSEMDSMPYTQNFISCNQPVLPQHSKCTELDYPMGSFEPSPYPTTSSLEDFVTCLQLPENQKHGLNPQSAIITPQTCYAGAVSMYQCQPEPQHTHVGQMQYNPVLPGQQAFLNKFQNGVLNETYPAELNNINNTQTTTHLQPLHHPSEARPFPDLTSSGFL
Sequence of Bile acid receptor (Homo sapiens) (Q96RI1 whole entry, looked up): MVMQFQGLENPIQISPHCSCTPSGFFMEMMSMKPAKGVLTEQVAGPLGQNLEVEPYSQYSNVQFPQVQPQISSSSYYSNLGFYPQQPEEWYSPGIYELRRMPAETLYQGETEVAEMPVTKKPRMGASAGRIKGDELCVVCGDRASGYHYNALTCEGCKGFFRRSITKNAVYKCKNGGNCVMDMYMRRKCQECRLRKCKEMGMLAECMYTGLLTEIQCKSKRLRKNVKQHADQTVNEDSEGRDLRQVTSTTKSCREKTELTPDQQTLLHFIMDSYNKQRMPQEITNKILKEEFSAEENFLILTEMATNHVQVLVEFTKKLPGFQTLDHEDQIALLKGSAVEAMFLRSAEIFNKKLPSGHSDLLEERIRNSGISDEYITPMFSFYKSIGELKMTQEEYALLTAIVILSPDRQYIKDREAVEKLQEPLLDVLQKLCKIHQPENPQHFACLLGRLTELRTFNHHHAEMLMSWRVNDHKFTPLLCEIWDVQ

CC(C)(O)C(Cl)(Cl)Cl
not listed: [18] | [19] | [20]
inactive: all other assays above

CN(C)C(=O)Oc1cc(OC(=O)N(C)C)cc(C(O)CNC(C)(C)C)c1 (configuration not stated)
not listed: [19] | [20]
inactive: all other assays above

CCCCCCCCSC(=O)Oc1cc(Cl)nnc1-c1ccccc1
not listed: [5] | [14] | [15] | [20]
inactive: all other assays above

C=CC1(C)OC(=O)N(c2cc(Cl)cc(Cl)c2)C1=O (configuration not stated)
not listed: [11] | [19]
inactive: all other assays above

O=S1(=O)OCCO1
not listed: [8] | [20]
inactive: all other assays above

C[C@H]1CCCC(=O)CCC/C=C/c2cc(O)cc(O)c2C(=O)O1
active: [1] 18.6 µM | [19] 12.7 µM
37.1 µM (active) and inactive: [3]
inactive: [2] | [4] | [5] | [18] | [10] | [11] | [15]

C/C=C/CC#N
not listed: [5] | [12] | [16] | [17] | [20]
inactive: all other assays above
